The results in this text go back to PubChem BioAssay (Tox21).

SMILES strings stand for the structures. A number with no mark means an inactive call. Inconclusive results are not listed. Calls of active or inactive are those of the source. Unless noted, calls come from the whole dose curve; as a rule, active = well fitted curve in the direction sought with a large enough effect in the repeat runs; inconclusive = weak or mixed curves; inactive = no such curve, though single readings can be large; an effect the other way counts as inactive or inconclusive.

Test [1] in a line: qHTS assay to identify small molecule antagonists of the androgen receptor (AR) signaling pathway using the MDA cell line in the presence of 0.5 nM R1881 - cell viability counter screen (AID 1259242). Note: nearly all actives have a fitted effect of over 45% in size. In a few lines: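 Concentration-response screen of compounds for toxicity in MDA-kb2 reporter cells: 16 hr at 37C with 0.5 nM R1881, endpoint live-cell protease fluorescence measured in the reporter wells.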
In general terms: In qHTS, concentration-response curves come from the screen itself.

For test [2], the target named is Estrogen receptor (Homo sapiens) (UniProt P03372). Nature of the test: qHTS assay to identify small molecule antagonists of the estrogen receptor alpha (ER-alpha) signaling pathway using the BG1 cell line in the presence of 0.1 nM 17-beta-estradiol (AID 1259244). Note: nearly all actives have a fitted effect of over 50% in size. In a few lines:
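Compounds were tested against 0.1 nM (final) 17beta-estradiol in VM7Luc4E2 cells, which express full-length ER-alpha and an ERE-luciferase reporter; luminescence was recorded following 22 h exposure.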

A short description of test [3]: qHTS assay to identify small molecule phospholipidosis (PLD) inducers (AID 1259344; active = well fitted curve in the direction sought with a large enough effect; an effect the other way counts as inactive or inconclusive). An outline of the steps:
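Image-based: LipidTOX Red pit count/intensity per well and per cell; HepG2, 24 h compound at 37 C, PFA fixation, Hoechst counterstain.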

Test [4] is described as follows: qHTS assay to identify small molecule HDAC inhibitors (AID 1259364).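 Note: wild-type HCT-116 cells with endogenous class I/II HDAC activity; top concentration of the series differs between compounds; nearly all actives have a fitted effect of over 45% in size.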 An outline of the steps: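 Screening used wild-type human colon HCT-116 cells incubated overnight, dosed with compounds for 2 hours, and assayed with a homogeneous luminogenic HDAC I/II reagent for 30 minutes at room temperature.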
The nature of test [5]: qHTS assay to identify small molecule agonists of the sonic hedgehog signaling (Shh) pathway - cell viability counter screen (AID 1259366). Note: nearly all actives have a fitted effect of over 50% in size. In a few lines:
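In quantitative high-throughput format, 3T3 Gli1-Luc cells were exposed to compounds for 24hr and multiplexed for viability using CellTiter-Fluor, incubated 1hr at 37C before the fluorescence read.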

Test [6] is described as follows: qHTS assay to identify small molecule antagonists of the sonic hedgehog signaling (Shh) pathway - cell viability counter screen (AID 1259367). Note: nearly all actives have a fitted effect of over 55% in size. An outline of the steps:
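Tox21 library chemicals were tested on a Gli1-Luc NIH/3T3 clone (2,000 cells/well) stimulated by conditioned medium; viability was quantified as fluorescence from CellTiter-Fluor reagent added at 23 hr.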

The nature of test [7]: qHTS assay to identify small molecule agonists of the sonic hedgehog signaling (Shh) pathway (AID 1259368; calls by dose curve;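 note: NIH/3T3-derived 3T3Gli1-Luc cells carrying a stable Gli1-driven firefly luciferase reporter; series mostly up to about 92 µM; nearly all actives have a fitted effect of over 15% in size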). An outline of the steps: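 Hedgehog pathway agonism scored by increased firefly luciferase luminescence in 3T3Gli1-Luc cells treated 24 hr at 37 C; detection used a 30 min room-temperature reagent incubation.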
A short description of test [8]: qHTS assay to identify small molecule antagonists of the sonic hedgehog signaling (Shh) pathway (AID 1259369; calls by dose curve; note: nearly all actives have a fitted effect of over 45% in size). An outline of the steps:
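NIH/3T3 stable Gli1-Luc clone, 2,000 cells/well, 4hr settle; cpd + conditioned medium 24hr; Luc reagent 30min RT; luminescence.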

The target of test [9] is Estrogen receptor beta (Homo sapiens) (UniProt Q92731). In words: qHTS assay to identify small molecule agonists of the estrogen receptor beta (ER-beta) signaling pathway (AID 1259377; active = well fitted activation curve with a large enough effect in the signal ratio in the repeat runs, not every such curve was filed as active; the % refers to the signal ratio). An outline of the steps: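 Reporter cells (HEK293T, ER-beta-UAS-bla) receive compounds or DMSO after a 6 hr pre-incubation. They then incubate 16 hr at 37C/5% CO2, and fluorescence from LiveBLAzer B/G substrate is measured after 2 hours at room temperature.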
Chain of Estrogen receptor beta (Homo sapiens) (Q92731 whole entry, looked up): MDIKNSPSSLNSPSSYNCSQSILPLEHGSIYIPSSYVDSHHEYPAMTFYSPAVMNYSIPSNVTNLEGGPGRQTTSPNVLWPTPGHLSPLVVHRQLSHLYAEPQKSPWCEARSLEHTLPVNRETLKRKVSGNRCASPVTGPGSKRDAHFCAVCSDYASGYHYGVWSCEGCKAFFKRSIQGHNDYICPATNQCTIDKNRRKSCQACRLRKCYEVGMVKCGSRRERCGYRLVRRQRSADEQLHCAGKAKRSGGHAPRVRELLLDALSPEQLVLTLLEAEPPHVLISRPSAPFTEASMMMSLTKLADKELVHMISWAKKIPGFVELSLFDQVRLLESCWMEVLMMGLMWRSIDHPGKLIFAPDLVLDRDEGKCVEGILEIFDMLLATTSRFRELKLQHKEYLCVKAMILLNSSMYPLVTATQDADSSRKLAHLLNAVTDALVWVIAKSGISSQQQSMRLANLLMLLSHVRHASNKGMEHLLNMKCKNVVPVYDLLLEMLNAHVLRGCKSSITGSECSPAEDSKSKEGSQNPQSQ

Test [10] has the same target. In words: qHTS assay to identify small molecule antagonists of the estrogen receptor beta (ER-beta) signaling pathway (AID 1259378; active = well fitted inhibition curve with a large enough effect in the signal ratio in the repeat runs, not every such curve was filed as active; the % refers to the signal ratio). An outline of the steps:
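ER-beta-UAS-bla HEK293T cells in 2% charcoal-stripped FBS medium treated with compound plus 1nM final 17-beta-estradiol for 16 hr at 37C. Beta-lactamase reporter read by FRET substrate fluorescence after 2 hours at room temperature.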

The nature of test [11]: qHTS assay to identify small molecule agonists of the androgen receptor (AR) signaling pathway in the presence of an antagonist - cell viability counter screen (AID 1259379).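 Note: MDA-kb2 human breast cancer cells carrying an MMTV luciferase reporter; series mostly up to about 92 µM; nearly all actives have a fitted effect of over 25% in size.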 An outline of the steps: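 MDA-kb2 viability measured by CellTiter-Fluor fluorescence in the same wells as the luciferase signal; nilutamide 3.0uM final; 15-point compound titration; 16 hr at 37C.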

Test [12] can be described thus: qHTS assay to identify small molecule agonists of the estrogen receptor beta (ER-beta) signaling pathway - cell viability counter screen (AID 1259380). Note: nearly all actives have a fitted effect of over 30% in size. Note: potency is the fitted concentration of half-maximal effect. In a few lines:
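Measured: luminescence from CellTiter-Glo after 30 min at room temperature, added to wells already read for the LiveBLAzer FRET reporter (2 hr substrate); ER-beta-UAS-bla HEK293T cells had 16 hr compound treatment at 37C, 5% CO2.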

Test [13] in a line: qHTS assay to identify small molecule antagonists of the estrogen receptor beta (ER-beta) signaling pathway - cell viability counter screen (AID 1259382). Note: series mostly up to about 92 µM; nearly all actives have a fitted effect of over 55% in size. In a few lines:
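Readout: luminescence, CellTiter-Glo, same wells as bla assay. System: ER-beta-UAS-bla GripTite HEK293T, 2% charcoal-stripped FBS. Exposure: compounds plus 1nM 17-beta-estradiol, 16 hr, 37C.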

For test [14], the target named is Estrogen receptor (Homo sapiens) (UniProt P03372). In words: qHTS assay to identify small molecule agonists of the estrogen receptor alpha (ER-alpha) signaling pathway in the presence of an antagonist (AID 1259383; calls by dose curve; note: top concentration of the series differs between compounds; nearly all actives have a fitted effect of over 15% in size). An outline of the steps:
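Quantitative HTS confirmation: compounds titrated at 15 concentrations onto estrogen-deprived VM7Luc4E2 cells carrying a four-ERE luciferase construct, with ICI-182,780 present at 10.0nM final. Signal is luminescence after 22hr exposure.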

A short description of test [15]: qHTS assay to identify small molecule agonists or antagonists of the thyroid stimulating hormone receptor (TSHR) signaling pathway - wild type cell line counter screen (AID 1259384; calls by dose curve). In a few lines: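 Wild-type Hek293 cells, 800/well, 18 h at 37C, then compound with Ro20-1724 for 30 min RT. cAMP by HTRF (cAMP-d2/anti-cAMP cryptate), 1 h RT, fluorescence read. 15 concentrations, triplicates.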

The target in test [16] is Thyrotropin receptor (Homo sapiens) (UniProt P16473). Nature of the test: qHTS assay to identify small molecule antagonists of the thyroid stimulating hormone receptor (TSHR) signaling pathway (AID 1259385; calls by dose curve; note: nearly all actives have a fitted effect of over 20% in size). An outline of the steps: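 TSHR-HEK293 cells (800/well) plated 18 h, then compounds with Ro20-1724 and TSH at 1.5 ng/mL final, 30 min at room temperature. cAMP quantified by HTRF (cAMP-d2/anti-cAMP-cryptate, 1 h); 15 concentrations in triplicate.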
Chain of Thyrotropin receptor (Homo sapiens) (P16473 whole entry, looked up): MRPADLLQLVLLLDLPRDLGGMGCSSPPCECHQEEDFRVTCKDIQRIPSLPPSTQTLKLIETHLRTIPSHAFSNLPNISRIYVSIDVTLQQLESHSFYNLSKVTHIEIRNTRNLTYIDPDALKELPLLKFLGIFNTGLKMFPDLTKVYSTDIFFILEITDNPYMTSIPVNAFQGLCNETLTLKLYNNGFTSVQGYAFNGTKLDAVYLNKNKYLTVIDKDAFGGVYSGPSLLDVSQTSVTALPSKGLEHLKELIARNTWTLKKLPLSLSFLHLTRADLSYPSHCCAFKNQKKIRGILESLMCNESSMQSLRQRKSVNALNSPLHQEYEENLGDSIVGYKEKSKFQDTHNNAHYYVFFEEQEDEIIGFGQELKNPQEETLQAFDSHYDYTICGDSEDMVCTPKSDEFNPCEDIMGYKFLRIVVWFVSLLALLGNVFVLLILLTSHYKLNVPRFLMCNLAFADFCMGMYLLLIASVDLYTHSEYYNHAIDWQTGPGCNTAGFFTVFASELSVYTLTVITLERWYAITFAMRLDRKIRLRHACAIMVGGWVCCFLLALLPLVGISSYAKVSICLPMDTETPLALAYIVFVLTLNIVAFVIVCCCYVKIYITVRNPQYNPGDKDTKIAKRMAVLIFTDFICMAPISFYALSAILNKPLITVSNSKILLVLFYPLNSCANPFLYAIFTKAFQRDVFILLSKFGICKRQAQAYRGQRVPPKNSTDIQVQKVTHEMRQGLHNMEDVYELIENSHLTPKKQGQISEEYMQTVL

A short description of test [17]: qHTS assay to identify small molecule agonists of the estrogen receptor alpha (ER-alpha) signaling pathway in the presence of an antagonist - cell viability counter screen (AID 1259386).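 Note: series mostly up to about 92 µM; cells exposed to compounds for 22 h at 37 °C before the viability read; nearly all actives have a fitted effect of over 30% in size.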 In a few lines:
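The test measures whether compounds kill ER-alpha reporter cells (VM7Luc4E2) under antagonist co-treatment (ICI-182,780, 10.0nM). Fluorescence from CellTiter-Fluor is read after a 22hr exposure.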

Test [18] is described as follows: qHTS assay to identify small molecule HDAC inhibitors - cell viability counter screen (AID 1259365). Note: series mostly up to about 92 µM; nearly all actives have a fitted effect of over 50% in size. In a few lines: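 Measured quantity is CellTiter-Glo luminescence from wild-type HCT-116 cells after compound incubation of 2hr at 37C, 5% CO2; reagent developed 30min at room temperature.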
% is set by controls: 0 for no effect and ±100 for the full control effect.

Chain of Estrogen receptor (Homo sapiens) (P03372 whole entry, looked up): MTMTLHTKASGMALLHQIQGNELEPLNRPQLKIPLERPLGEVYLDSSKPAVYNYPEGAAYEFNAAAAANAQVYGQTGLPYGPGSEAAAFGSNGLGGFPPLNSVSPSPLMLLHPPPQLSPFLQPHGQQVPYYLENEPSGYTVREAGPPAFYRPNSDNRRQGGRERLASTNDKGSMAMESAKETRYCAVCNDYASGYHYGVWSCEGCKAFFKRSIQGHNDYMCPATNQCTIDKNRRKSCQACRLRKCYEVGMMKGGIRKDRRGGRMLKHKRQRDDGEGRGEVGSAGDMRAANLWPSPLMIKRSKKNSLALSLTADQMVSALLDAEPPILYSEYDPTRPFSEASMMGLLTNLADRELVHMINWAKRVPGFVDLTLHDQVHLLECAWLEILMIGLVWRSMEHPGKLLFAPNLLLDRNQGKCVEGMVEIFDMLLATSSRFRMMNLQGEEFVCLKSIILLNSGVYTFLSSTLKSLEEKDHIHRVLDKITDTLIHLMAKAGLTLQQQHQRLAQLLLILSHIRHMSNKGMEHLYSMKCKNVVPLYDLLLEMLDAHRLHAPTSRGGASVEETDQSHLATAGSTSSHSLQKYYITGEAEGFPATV

Consider `CC(=O)N(CC(O)CN(C(C)=O)c1c(I)c(C(=O)NCC(O)CO)c(I)c(C(=O)NCC(O)CO)c1I)c1c(I)c(C(=O)NCC(O)CO)c(I)c(C(=O)NCC(O)CO)c1I` (configuration not stated), for which the outcome in test [1], in [3], in [9], in [13] and in test [15] was inactive. Also, the Potency entry in [2], in test [4], in test [5], in test [6], in [7] and in test [8] was “inactive” in each case. For the same molecule, the Potency entry in test [10], in test [11], in [12], in [14], in [16] and in [17] was “inactive” each time.
As to `CCCCN1C[C@H](O)[C@@H](O)[C@H](O)[C@H]1CO`, the result in [1], in test [3], in test [18], in [13] and in [15] was inactive. Also, the Potency entry in test [2], in test [4], in [5], in [6], in test [7] and in test [8] was “inactive” each time. Moreover, the Potency entry in test [11], in test [12], in test [14], in test [16] and in test [17] was “inactive” throughout.
Consider `C=Cc1ccccc1`, for which the result in test [1], in [3], in test [18], in [9] and in test [13] was inactive. In addition, the Potency result in test [2], in test [4], in test [5], in test [6], in [7] and in test [8] was “inactive” in each case. In addition, the Potency result in [10], in test [11], in [12], in test [14] and in test [17] was “inactive” throughout.
With `CN1CCN(c2c(F)cc3c(=O)c(C(=O)O)cn4c3c2SCC4)CC1`, the result in [1], in [3], in test [18], in test [9], in [13] and in test [15] was inactive. Moreover, the Potency entry in test [2], in test [4], in test [5], in test [6], in test [7] and in test [8] was “inactive” in each case. Moreover, the Potency entry in test [11], in test [12], in [14], in [16] and in [17] was “inactive” in each case.
Regarding `CCN(CCCc1ccccc1)CCCc1ccccc1`, the result in test [1], in test [3], in test [18], in test [9] and in [15] was inactive. Moreover, the Potency result in test [2], in test [4], in test [5], in test [6], in [7] and in test [8] was “inactive” in each case. Also, the Potency entry in test [14] and in test [17] was “inactive” in each case. Further, the Potency in test [12] was 11.9 µM (active).
Regarding `CCCNC(C)(C)COC(=O)c1ccccc1`, the outcome in test [1], in test [3], in test [18] and in test [13] was inactive. Besides, the Potency result in test [2], in [4], in test [5], in test [6], in test [7] and in test [8] was “inactive” throughout. Besides, the Potency result in [11], in test [12], in test [14], in test [16] and in [17] was “inactive” throughout.
Take `O=c1oc2c(O)c(O)cc3c(=O)oc4c(O)c(O)cc1c4c23`: the viability change, negative = cytotoxic in test [1] is -6.98% [at 19 µM]; in test [5], -17.2% [at 19 µM]; in [6], 1.3% [at 19 µM]. Besides, the results for the activity change, negative = inhibition in test [2], in [4] and in test [8] were 1.12% [at 19 µM], -0.133% [at 19 µM] and 14.9% [at 19 µM], respectively. In [3], the call was inactive. In addition, the activity change, negative = cytotoxicity in test [18] was 2.83% [at 19 µM]; in test [11] it was -4.09% [at 19 µM]; in [12] it was 7.11% [at 19 µM]; in test [13] it was -1.21% [at 19 µM]; in test [17] it was -2.74% [at 19 µM]. Also, in test [7], the activity change is -1.7% [at 18.9 µM, active compounds read high]. In addition, the activity, negative = inhibition in test [10] is -0.396% [at 19 µM]. Further, the activation in [14] is -0.711% [at 19 µM].
For `CNCCC(Oc1ccccc1OC)c1ccccc1` (configuration not stated), the outcome in test [1], in test [3], in [18], in test [9], in test [13] and in test [15] was inactive. Moreover, the Potency result in [2], in [4], in test [5], in [6], in test [7] and in test [8] was “inactive” throughout. Further, the Potency entry in test [10], in test [11], in test [12], in test [14] and in test [17] was “inactive” in each case.
